PubChem BioAssay (EPA / NIEHS)
Where “and” joins values, the source holds several entries; their conditions need not be identical. Equal values may be shown once. Some compounds were tested as several samples or in several runs, with calls that do not always agree. Calls of active or inactive are those of the source. How the source made its calls: active means hit-call score of the fitted dose curve at least 0.9, where 1 is the maximum; inactive means score below 0.9.

read-out: Cyclin D1 (CCND1), CCND1 (gene 595); test: LTEA_HepaRG_CCND1: Life Technologies and Expression Analysis (LTEA) Assay for Cyclin D1 (CCND1) using HepaRG (AID 2283451); details: mRNA level, 48 h; actives raise or lower the signal;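 on AC50: differentiated human HepaRG liver cells in serum-free induction medium; TaqMan qRT-PCR transcript level normalised to ACTB GAPDH and POLR2A housekeeping genes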
Method in brief: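 Differentiated HepaRG cells exposed 48 h in serum-free induction medium to eight half-log concentrations from 100 uM top, 0.5% DMSO, duplicates. CCND1 mRNA measured by Fluidigm TaqMan qRT-PCR, normalised to ACTB, GAPDH, POLR2A; bidirectional fit.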

Row | SMILES | outcome | AC50
1 | CCOC(=O)CC(SP(=S)(OC)OC)C(=O)OCC (centres undefined) | inactive | –
2 | CS/C(C)=N/OC(=O)N(C)SN(C)C(=O)O/N=C(\C)SC | inactive | –
3 | OC(c1ccc(Cl)cc1)(c1cncnc1)c1ccccc1Cl (centres undefined) | – | 50 µM (active)
4 | C=CCC1=C(C)C(OC(=O)C2C(C=C(C)C)C2(C)C)CC1=O (centres undefined) | inactive | 88.2 µM (active)
5 | CC(C)Oc1cc(-n2nc(C(C)(C)C)oc2=O)c(Cl)cc1Cl | inactive | –
6 | Oc1ccccc1-c1ccccc1 | inactive | –
7 | CO/C=C(/C(=O)OC)c1ccccc1Oc1cc(Oc2ccccc2C#N)ncn1 | inactive | 12.6 µM (active)
8 | N#CC(CCc1ccc(Cl)cc1)(Cn1cncn1)c1ccccc1 (centres undefined) | – | 71.5 µM (active)
9 | COc1nc(NC(C)C)nc(NC(C)C)n1 | inactive | –
10 | CNC(=S)S | inactive | –
11 | C=CCC1=C(C)[C@@H](OC(=O)[C@@H]2[C@@H](C=C(C)C)C2(C)C)CC1=O | inactive | –
12 | CCNc1nc(Cl)nc(NCC)n1 | inactive | –
13 | CON(C)C(=O)Nc1ccc(Cl)c(Cl)c1 | – | 26.6 µM (active)
14 | CCOc1cc(Oc2ccc(C(F)(F)F)cc2Cl)ccc1[N+](=O)[O-] | inactive | –
15 | CC1=C(C(=O)Nc2ccccc2)SCCO1 | – | 50 µM (active)
16 | CC1COC(Cn2cncn2)(c2ccc(Oc3ccc(Cl)cc3)cc2Cl)O1 (centres undefined) | – | 83.9 µM (active)
17 | CCON=C(CC)C1=C(O)CC(c2c(C)cc(C)cc2C)CC1=O (centres undefined) | inactive | –
18 | Cc1cc(Cl)ccc1OCC(=O)O | inactive | –
19 | CCCCNC(=O)n1c(NC(=O)OC)nc2ccccc21 | inactive | –
20 | CCCC1COC(Cn2cncn2)(c2ccc(Cl)cc2Cl)O1 (centres undefined) | – | 90.2 µM (active)
21 | CCNc1nc(Cl)nc(NC(C)C)n1 | inactive | –
22 | CCOC(=O)C(Cl)Cc1cc(-n2nc(C)n(C(F)F)c2=O)c(F)cc1Cl (centres undefined) | inactive | –
23 | C=CC1(C)OC(=O)N(c2cc(Cl)cc(Cl)c2)C1=O (centres undefined) | inactive | –
24 | Cc1c(F)c(F)c(COC(=O)C2C(/C=C(\Cl)C(F)(F)F)C2(C)C)c(F)c1F (centres undefined) | inactive | –
25 | COP(=S)(OC)Oc1nc(Cl)c(Cl)cc1Cl | inactive | –

read-out: catalase (CAT), CAT (gene 847); test: LTEA_HepaRG_CAT: Life Technologies and Expression Analysis (LTEA) Assay for catalase (CAT) using HepaRG (AID 2283452); details: mRNA level, 48 h; actives raise or lower the signal;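 on AC50: TaqMan qRT-PCR signal normalized to ACTB GAPDH and POLR2A housekeeping genes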
Method in brief: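 HepaRG cells in serum-free induction medium, 0.5% DMSO vehicle, exposed 48 h in duplicate over 8 half-log concentrations from 100 uM. CAT mRNA measured by qRT-PCR, normalized to ACTB, GAPDH, POLR2A; bidirectional fit versus DMSO.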

Row | SMILES | outcome | AC50
26 | CCOC(=O)CC(SP(=S)(OC)OC)C(=O)OCC (centres undefined) | inactive | –
27 | CS/C(C)=N/OC(=O)N(C)SN(C)C(=O)O/N=C(\C)SC | inactive | –
28 | OC(c1ccc(Cl)cc1)(c1cncnc1)c1ccccc1Cl (centres undefined) | – | 87.6 µM (active)
29 | C=CCC1=C(C)C(OC(=O)C2C(C=C(C)C)C2(C)C)CC1=O (centres undefined) | inactive | 83.6 µM (active) and 16.6 µM (active)
30 | CC(C)Oc1cc(-n2nc(C(C)(C)C)oc2=O)c(Cl)cc1Cl | – | 50 µM (active)
31 | Oc1ccccc1-c1ccccc1 | inactive | –
32 | CO/C=C(/C(=O)OC)c1ccccc1Oc1cc(Oc2ccccc2C#N)ncn1 | – | 75.5 µM (active) and 69.5 µM (active) and 74.7 µM (active)
33 | N#CC(CCc1ccc(Cl)cc1)(Cn1cncn1)c1ccccc1 (centres undefined) | – | 54.5 µM (active)
34 | COc1nc(NC(C)C)nc(NC(C)C)n1 | inactive | –
35 | CNC(=S)S | inactive | –
36 | C=CCC1=C(C)[C@@H](OC(=O)[C@@H]2[C@@H](C=C(C)C)C2(C)C)CC1=O | inactive | –
37 | CCNc1nc(Cl)nc(NCC)n1 | inactive | –
38 | CON(C)C(=O)Nc1ccc(Cl)c(Cl)c1 | inactive | –
39 | CCOc1cc(Oc2ccc(C(F)(F)F)cc2Cl)ccc1[N+](=O)[O-] | – | 36.2 µM (active)
40 | CC1=C(C(=O)Nc2ccccc2)SCCO1 | – | 12.8 µM (active)
41 | CC1COC(Cn2cncn2)(c2ccc(Oc3ccc(Cl)cc3)cc2Cl)O1 (centres undefined) | – | 17.4 µM (active)
42 | CCON=C(CC)C1=C(O)CC(c2c(C)cc(C)cc2C)CC1=O (centres undefined) | inactive | –
43 | Cc1cc(Cl)ccc1OCC(=O)O | inactive | –
44 | CCCCNC(=O)n1c(NC(=O)OC)nc2ccccc21 | inactive | –
45 | CCCC1COC(Cn2cncn2)(c2ccc(Cl)cc2Cl)O1 (centres undefined) | – | 37.2 µM (active)
46 | CCNc1nc(Cl)nc(NC(C)C)n1 | inactive | –
47 | CCOC(=O)C(Cl)Cc1cc(-n2nc(C)n(C(F)F)c2=O)c(F)cc1Cl (centres undefined) | inactive | –
48 | C=CC1(C)OC(=O)N(c2cc(Cl)cc(Cl)c2)C1=O (centres undefined) | inactive | –
49 | Cc1c(F)c(F)c(COC(=O)C2C(/C=C(\Cl)C(F)(F)F)C2(C)C)c(F)c1F (centres undefined) | inactive | –
50 | COP(=S)(OC)Oc1nc(Cl)c(Cl)cc1Cl | inactive | –

read-out: flavin-containing dimethylaniline monooxygenases 3 (FMO3), FMO3 (gene 2328); test: LTEA_HepaRG_FMO3: Life Technologies and Expression Analysis (LTEA) Assay for flavin-containing dimethylaniline monooxygenases 3 (FMO3) using HepaRG (AID 2283453); details: mRNA level, 48 h; actives raise or lower the signal;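 on AC50: differentiated human HepaRG liver cells in serum-free induction medium; FMO3 transcript by TaqMan qRT-PCR normalized to ACTB GAPDH and POLR2A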
Method in brief: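 HepaRG, 48 h exposure, 8-pt half-log series from 100 uM, 0.5% DMSO vehicle, duplicates; FMO3 transcript by Fluidigm TaqMan qRT-PCR, housekeeping-normalized; gain/loss fit vs DMSO.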

Row | SMILES | outcome | AC50
51 | CCOC(=O)CC(SP(=S)(OC)OC)C(=O)OCC (centres undefined) | inactive | –
52 | CS/C(C)=N/OC(=O)N(C)SN(C)C(=O)O/N=C(\C)SC | inactive | –
53 | OC(c1ccc(Cl)cc1)(c1cncnc1)c1ccccc1Cl (centres undefined) | – | 77.8 µM (active)
54 | C=CCC1=C(C)C(OC(=O)C2C(C=C(C)C)C2(C)C)CC1=O (centres undefined) | inactive | 80.2 µM (active)
55 | CC(C)Oc1cc(-n2nc(C(C)(C)C)oc2=O)c(Cl)cc1Cl | – | 61.5 µM (active)
56 | Oc1ccccc1-c1ccccc1 | inactive | –
57 | CO/C=C(/C(=O)OC)c1ccccc1Oc1cc(Oc2ccccc2C#N)ncn1 | – | 79.3 µM (active) and 78.7 µM (active) and 76.5 µM (active)
58 | N#CC(CCc1ccc(Cl)cc1)(Cn1cncn1)c1ccccc1 (centres undefined) | – | 72.9 µM (active)
59 | COc1nc(NC(C)C)nc(NC(C)C)n1 | inactive | –
60 | CNC(=S)S | inactive | –
61 | C=CCC1=C(C)[C@@H](OC(=O)[C@@H]2[C@@H](C=C(C)C)C2(C)C)CC1=O | inactive | –
62 | CCNc1nc(Cl)nc(NCC)n1 | inactive | –
63 | CON(C)C(=O)Nc1ccc(Cl)c(Cl)c1 | – | 50 µM (active)
64 | CCOc1cc(Oc2ccc(C(F)(F)F)cc2Cl)ccc1[N+](=O)[O-] | – | 50 µM (active)
65 | CC1=C(C(=O)Nc2ccccc2)SCCO1 | – | 50 µM (active)
66 | CC1COC(Cn2cncn2)(c2ccc(Oc3ccc(Cl)cc3)cc2Cl)O1 (centres undefined) | – | 22.2 µM (active)
67 | CCON=C(CC)C1=C(O)CC(c2c(C)cc(C)cc2C)CC1=O (centres undefined) | inactive | –
68 | Cc1cc(Cl)ccc1OCC(=O)O | inactive | –
69 | CCCCNC(=O)n1c(NC(=O)OC)nc2ccccc21 | inactive | –
70 | CCCC1COC(Cn2cncn2)(c2ccc(Cl)cc2Cl)O1 (centres undefined) | – | 34.6 µM (active)
71 | CCNc1nc(Cl)nc(NC(C)C)n1 | inactive | –
72 | CCOC(=O)C(Cl)Cc1cc(-n2nc(C)n(C(F)F)c2=O)c(F)cc1Cl (centres undefined) | inactive | –
73 | C=CC1(C)OC(=O)N(c2cc(Cl)cc(Cl)c2)C1=O (centres undefined) | inactive | –
74 | Cc1c(F)c(F)c(COC(=O)C2C(/C=C(\Cl)C(F)(F)F)C2(C)C)c(F)c1F (centres undefined) | inactive | –
75 | COP(=S)(OC)Oc1nc(Cl)c(Cl)cc1Cl | inactive | –
